Values joined by “and” are separate entries in the source; they are usually repeats but may differ in a detail not shown here. Equal entries are not always repeated. Results filed as inconclusive are left out. Where a structure was tested more than once in an assay, its records may differ in their call. Active and inactive are the calls of the source. Unless noted, calls come from the whole dose curve; as a rule, active = well fitted curve in the direction sought with a large enough effect in the repeat runs; inconclusive = weak or mixed curves; inactive = no such curve, though single readings can be large; an effect the other way counts as inactive or inconclusive.
Experiments:
[1] = target: Aryl hydrocarbon receptor (Homo sapiens) (UniProt P35869); experiment: qHTS assay to identify small molecule that activate the aryl hydrocarbon receptor (AhR) signaling pathway (AID 743085); note: nearly all actives have a fitted effect of over 15% in size; note: potency is the fitted concentration of half-maximal effect;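 for activation: HG2L7.5c1 human HepG2 liver cells with stably integrated DRE-driven firefly reporter; series mostly up to about 70 µM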
How it was run: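 A multiplexed format paired cell viability (CellTiter-Fluor fluorescence) with AhR-dependent luciferase output (ONE-Glo luminescence) in the same wells of HepG2 DRE-luc cells after 24 h compound exposure at 37C.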

[2] = qHTS assay to identify small molecule that activate the aryl hydrocarbon receptor (AhR) signaling pathway - cell viability counter screen (AID 743086);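 note: HepG2 liver cells carrying the AhR DRE luciferase reporter; series mostly up to about 70 µM; nearly all actives have a fitted effect of over 45% in size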
How it was run: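 HepG2-AhR-luc (HG2L7.5c1) cells, 4000/well, were preincubated 5 h at 37C, exposed to compound in qHTS format for 24 hr at 37C, then given CellTiter-Fluor for 30 min; viability was read as fluorescence in the reporter wells.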

[3] = target: Peroxisome proliferator-activated receptor gamma (Homo sapiens) (UniProt P37231); experiment: qHTS assay to identify small molecule agonists of the peroxisome proliferator-activated receptor gamma (PPARg) signaling pathway (AID 743094; active = well fitted activation curve with a large enough effect in the signal ratio in the repeat runs, not every such curve was filed as active; the % refers to the signal ratio)
How it was run: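 Cell-based bla reporter, HEK293H background, PPARg-driven UAS. Pre-incubation 5 h, 37C, 5% CO2. Compound 17 h, 37C. Substrate 1 h RT; fluorescence.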

[4] = target: Peroxisome proliferator-activated receptor gamma (Homo sapiens) (UniProt P37231); experiment: qHTS assay to identify small molecule antagonists of the peroxisome proliferator-activated receptor gamma (PPARg) signaling pathway (AID 743191; calls by dose curve; note: nearly all actives have a fitted effect of over 30% in size; note: potency is the fitted concentration of half-maximal effect)
How it was run: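 GeneBLAzer PPARg UAS-bla HEK293H cells carrying a UAS-driven beta-lactamase reporter were plated at 3000 cells/well, preincubated 5 h at 37C, then given compound for 17 h at 37C; LiveBLAzer B/G FRET substrate was read after 1 h at room temperature.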

[5] = qHTS assay to identify small molecule antagonists of the peroxisome proliferator-activated receptor gamma (PPARg) signaling pathway - cell viability counter screen (AID 743194); conditions: Potency: co-treated with 50 nM rosiglitazone; note: nearly all actives have a fitted effect of over 55% in size
How it was run: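 PPARg-UAS-bla HEK293H cells were plated, rested 5 h at 37 C, then treated with compounds plus rosiglitazone (50 nM final) for 17 h at 37 C; viability was then read by CellTiter-Glo luminescence after 30 min at room temperature.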

[6] = qHTS assay for small molecule agonists of the antioxidant response element (ARE) signaling pathway (AID 743202; active = well fitted activation curve with a large enough effect in the signal ratio in the repeat runs, not every such curve was filed as active; the % refers to the signal ratio; note: potency is the fitted concentration of half-maximal effect)
How it was run: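 Following a 16 h, 37 C exposure of reporter HepG2 cells (ARE-driven beta-lactamase, 2,000 cells/well) to compounds, FRET substrate was applied for 2 h at room temperature and fluorescence intensity recorded.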

[7] = qHTS assay for small molecule agonists of the antioxidant response element (ARE) signaling pathway - cell viability counter screen (AID 743203; calls by dose curve; note: nearly all actives have a fitted effect of over 55% in size)
How it was run: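 Measured in the same wells as the beta-lactamase ARE reporter, this read-out is CellTiter-Glo luminescence from HepG2 ARE-bla cells given compounds for 16 hrs.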

[8] = qHTS assay for small molecule activators of the heat shock response signaling pathway - cell viability counter screen (AID 743209); note: nearly all actives have a fitted effect of over 50% in size
How it was run: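 Same-well multiplex: after 2.5 h room-temperature incubation with LiveBLAzer B/G substrate and fluorescence reading, CellTiter-Glo reagent was added to HSE-bla HeLa cells that had received compound for 5 h at 37 C; luminescence read after 30 min.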

[9] = qHTS assay for small molecule activators of the heat shock response signaling pathway (AID 743210; active = well fitted activation curve with a large enough effect in the signal ratio in the repeat runs, with a control signal flat, not every such curve was filed as active; the % refers to the signal ratio; note: series mostly up to about 63 µM)
How it was run: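 Heat shock element–beta-lactamase HeLa reporter cells; qHTS with compounds for 5 h at 37 C; detection by FRET substrate fluorescence after 2.5 h at RT.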

[10] = qHTS assay to identify small molecule agonists of the peroxisome proliferator-activated receptor delta (PPARd) signaling pathway - cell viability counter screen (AID 743211); note: nearly all actives have a fitted effect of over 55% in size
How it was run: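 Tox21 library compounds, delivered in DMSO, were incubated 17 h with PPARd-bla HEK293H cells; cytotoxicity was taken from CellTiter-Glo luminescence read 30 min after reagent addition.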

[11] = target: Peroxisome proliferator-activated receptor delta (Homo sapiens) (UniProt Q03181); experiment: qHTS assay to identify small molecule agonists of the peroxisome proliferator-activated receptor delta (PPARd) signaling pathway (AID 743212; calls by dose curve)
How it was run: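 Beta-lactamase reporter read by fluorescence (LiveBLAzer B/G FRET, 2 h, room temperature). Test agents, in DMSO, incubated at 37 C with PPARd-bla HEK293H cells.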

[12] = qHTS assay to identify small molecule antagonists of the peroxisome proliferator-activated receptor delta (PPARd) signaling pathway - cell viability counter screen (AID 743213); note: nearly all actives have a fitted effect of over 50% in size
How it was run: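 PPARd-bla HEK293H cells (3000/well) got compound plus 300 nM L165041 agonist for 17 h at 37 C. Viability in the same wells came from CellTiter-Glo luminescence after 30 min at room temperature.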

[13] = target: Peroxisome proliferator-activated receptor delta (Homo sapiens) (UniProt Q03181); experiment: qHTS assay to identify small molecule antagonists of the peroxisome proliferator-activated receptor delta (PPARd) signaling pathway (AID 743215; active = well fitted inhibition curve with a large enough effect in the signal ratio in the repeat runs, not every such curve was filed as active; the % refers to the signal ratio;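 note: cells stimulated with agonist L165041 at 300 nM final during compound exposure; series mostly up to about 62 µM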)
How it was run: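 Fluorescence from cleaved LiveBLAzer B/G FRET substrate (2 h, room temperature) reports PPARd-driven beta-lactamase in HEK293H UAS-bla cells. Cells had been treated 17 h at 37 C with compound plus 300 nM final L165041.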

[14] = target: Bile acid receptor (Homo sapiens) (UniProt Q96RI1); experiment: qHTS assay to identify small molecule antagonists of the farnesoid-X-receptor (FXR) signaling pathway (AID 743217; active = well fitted inhibition curve with a large enough effect in the signal ratio in the repeat runs, not every such curve was filed as active; the % refers to the signal ratio)
How it was run: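 FRET fluorescence after 2 h room-temperature LiveBLAzer loading gives the readout. Prior step: FXR-bla HEK 293T cells, seeded and incubated 5 h, received test compounds plus 50 uM final CDCA for 16 h at 37 °C.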

[15] = qHTS assay to identify small molecule agonists of the farnesoid-X-receptor (FXR) signaling pathway - cell viability counter screen (AID 743218); note: nearly all actives have a fitted effect of over 45% in size
How it was run: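 Readout: CellTiter-Glo luminescence, 30 min RT, multiplexed after the FXR-bla FRET reading. HEK 293T FXR-UAS-bla cells received compound 5 h post-plating and were incubated 16 h at 37 C.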

[16] = target: Bile acid receptor (Homo sapiens) (UniProt Q96RI1); experiment: qHTS assay to identify small molecule agonists of the farnesoid-X-receptor (FXR) signaling pathway (AID 743220; active = well fitted activation curve with a large enough effect in the signal ratio in the repeat runs, not every such curve was filed as active; the % refers to the signal ratio)
How it was run: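 FXR-UAS-bla HEK 293T cells carrying a UAS-driven beta-lactamase reporter were plated for 5 h at 37C/5% CO2, then exposed to DMSO-dissolved Tox21 10K compounds for 16 h at 37C. A LiveBLAzer B/G FRET substrate was loaded for 2 h at room temperature before fluorescence reading.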

[17] = qHTS assay to identify small molecule antagonists of the farnesoid-X-receptor (FXR) signaling pathway - cell viability counter screen (AID 743221; active = well fitted cell-killing curve with a large enough effect in the repeat runs, not every such curve was filed as active; note: nearly all actives have a fitted effect of over 50% in size)
How it was run: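 Cytotoxicity is taken from ATP luminescence (CellTiter-Glo, 30 min, room temperature) in FXR-bla HEK 293T cells previously incubated 16 h at 37 C with compound and chenodeoxycholic acid at 50 uM final.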

[18] = target: Vitamin D3 receptor (Homo sapiens) (UniProt P11473); experiment: qHTS assay to identify small molecule agonists of the vitamin D receptor (VDR) signaling pathway (AID 743222; calls by dose curve)
How it was run: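 Following 4 h attachment at 37C, VDR-bla cells (2,000 per well) received DMSO-dissolved compounds or controls. After 16 h incubation, LiveBLAzer B/G FRET substrate was added and fluorescence read 2 h later at room temperature.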

[19] = target: Vitamin D3 receptor (Homo sapiens) (UniProt P11473); experiment: qHTS assay to identify small molecule antagonists of the vitamin D receptor (VDR) signaling pathway (AID 743223; active = well fitted inhibition curve with a large enough effect in the signal ratio in the repeat runs, not every such curve was filed as active; the % refers to the signal ratio)
How it was run: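 Quantitative HTS in VDR-bla reporter cells stimulated with 1alpha,25-dihydroxyvitamin D3, 3 nM final. Compound exposure 16 h, 37C, 5% CO2. Read-out: beta-lactamase FRET substrate fluorescence, 2 h RT.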

[20] = qHTS assay to identify small molecule agonists of the vitamin D receptor (VDR) signaling pathway - cell viability counter screen (AID 743224); note: series mostly up to about 63 µM; nearly all actives have a fitted effect of over 50% in size
How it was run: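 In parallel with the bla FRET readout, cytotoxicity toward VDR-bla cells after 16 h compound exposure was assessed by CellTiter-Glo, with luminescence recorded after a 30 min room-temperature incubation.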

Measured: Potency

Chain of Peroxisome proliferator-activated receptor gamma (Homo sapiens) (P37231 whole entry, looked up): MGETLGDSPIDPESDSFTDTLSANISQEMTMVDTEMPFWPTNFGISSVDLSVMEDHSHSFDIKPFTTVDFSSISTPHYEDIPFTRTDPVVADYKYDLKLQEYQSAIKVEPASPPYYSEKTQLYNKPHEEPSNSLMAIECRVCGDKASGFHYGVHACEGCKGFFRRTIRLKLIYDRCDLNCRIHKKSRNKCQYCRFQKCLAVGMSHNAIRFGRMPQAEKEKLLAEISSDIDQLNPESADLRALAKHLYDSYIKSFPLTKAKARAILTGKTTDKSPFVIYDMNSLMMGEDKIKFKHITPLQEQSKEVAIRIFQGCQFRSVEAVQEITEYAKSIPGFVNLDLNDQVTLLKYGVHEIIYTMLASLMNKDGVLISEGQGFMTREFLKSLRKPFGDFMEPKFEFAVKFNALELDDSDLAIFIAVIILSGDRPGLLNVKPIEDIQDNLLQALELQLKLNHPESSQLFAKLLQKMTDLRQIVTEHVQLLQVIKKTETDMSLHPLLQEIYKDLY
Chain of Bile acid receptor (Homo sapiens) (Q96RI1 whole entry, looked up): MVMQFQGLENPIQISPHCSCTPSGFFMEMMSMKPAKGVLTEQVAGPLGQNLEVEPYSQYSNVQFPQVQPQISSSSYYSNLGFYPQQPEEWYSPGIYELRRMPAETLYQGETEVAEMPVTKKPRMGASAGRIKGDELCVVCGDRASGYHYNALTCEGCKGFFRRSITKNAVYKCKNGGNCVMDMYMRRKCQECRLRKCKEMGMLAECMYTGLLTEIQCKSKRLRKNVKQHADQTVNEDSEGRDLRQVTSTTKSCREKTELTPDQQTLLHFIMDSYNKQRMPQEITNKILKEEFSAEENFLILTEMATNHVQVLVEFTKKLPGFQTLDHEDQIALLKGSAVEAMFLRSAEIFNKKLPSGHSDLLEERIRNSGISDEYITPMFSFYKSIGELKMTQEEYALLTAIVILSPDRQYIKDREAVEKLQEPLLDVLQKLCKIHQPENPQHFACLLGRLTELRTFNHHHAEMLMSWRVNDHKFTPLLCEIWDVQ
Chain of Peroxisome proliferator-activated receptor delta (Homo sapiens) (Q03181 whole entry, looked up): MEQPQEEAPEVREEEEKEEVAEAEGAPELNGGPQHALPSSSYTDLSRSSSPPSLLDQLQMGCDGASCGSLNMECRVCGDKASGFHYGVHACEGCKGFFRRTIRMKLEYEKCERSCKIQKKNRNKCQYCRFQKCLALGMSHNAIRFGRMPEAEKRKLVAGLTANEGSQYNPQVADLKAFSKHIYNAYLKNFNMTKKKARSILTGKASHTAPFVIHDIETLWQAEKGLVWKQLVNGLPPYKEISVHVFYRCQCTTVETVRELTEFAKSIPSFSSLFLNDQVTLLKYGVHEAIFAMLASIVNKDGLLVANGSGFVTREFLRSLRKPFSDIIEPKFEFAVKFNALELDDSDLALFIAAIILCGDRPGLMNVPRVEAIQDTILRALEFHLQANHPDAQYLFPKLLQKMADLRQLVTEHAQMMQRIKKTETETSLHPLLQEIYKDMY
Chain of Aryl hydrocarbon receptor (Homo sapiens) (P35869 whole entry, looked up): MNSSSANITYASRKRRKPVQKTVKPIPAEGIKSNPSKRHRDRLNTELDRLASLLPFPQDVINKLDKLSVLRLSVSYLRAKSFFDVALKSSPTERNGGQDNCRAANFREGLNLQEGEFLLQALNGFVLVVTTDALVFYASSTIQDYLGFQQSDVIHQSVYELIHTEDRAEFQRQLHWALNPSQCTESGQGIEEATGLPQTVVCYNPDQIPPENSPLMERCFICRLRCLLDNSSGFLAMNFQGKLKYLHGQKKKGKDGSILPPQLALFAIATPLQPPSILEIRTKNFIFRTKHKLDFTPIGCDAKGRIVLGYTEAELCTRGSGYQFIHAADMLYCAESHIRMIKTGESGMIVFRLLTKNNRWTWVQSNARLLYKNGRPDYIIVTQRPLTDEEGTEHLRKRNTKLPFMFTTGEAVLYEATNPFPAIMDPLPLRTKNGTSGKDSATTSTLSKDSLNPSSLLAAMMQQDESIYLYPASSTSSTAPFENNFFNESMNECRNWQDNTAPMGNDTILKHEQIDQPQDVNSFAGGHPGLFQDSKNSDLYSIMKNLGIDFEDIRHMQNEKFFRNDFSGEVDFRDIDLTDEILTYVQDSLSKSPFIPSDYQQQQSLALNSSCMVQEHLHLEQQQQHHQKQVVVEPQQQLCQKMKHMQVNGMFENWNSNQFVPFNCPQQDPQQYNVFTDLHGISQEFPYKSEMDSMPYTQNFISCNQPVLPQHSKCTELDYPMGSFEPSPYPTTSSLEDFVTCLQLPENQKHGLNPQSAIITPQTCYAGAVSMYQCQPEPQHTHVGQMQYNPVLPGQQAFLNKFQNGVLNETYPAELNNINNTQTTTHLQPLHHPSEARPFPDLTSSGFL
Chain of Vitamin D3 receptor (Homo sapiens) (P11473 whole entry, looked up): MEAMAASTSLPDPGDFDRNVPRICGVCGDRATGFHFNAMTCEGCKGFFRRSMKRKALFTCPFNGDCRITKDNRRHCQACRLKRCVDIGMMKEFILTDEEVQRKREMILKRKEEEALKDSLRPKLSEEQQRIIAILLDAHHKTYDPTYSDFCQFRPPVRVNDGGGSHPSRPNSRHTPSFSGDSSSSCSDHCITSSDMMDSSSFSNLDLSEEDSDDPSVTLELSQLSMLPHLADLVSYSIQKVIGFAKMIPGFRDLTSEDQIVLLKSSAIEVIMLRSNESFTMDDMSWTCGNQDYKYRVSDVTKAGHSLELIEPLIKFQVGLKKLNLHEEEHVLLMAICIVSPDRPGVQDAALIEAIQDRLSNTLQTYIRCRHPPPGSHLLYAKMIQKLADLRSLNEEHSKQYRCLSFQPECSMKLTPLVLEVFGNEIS

NCCOS(=O)(=O)O
inactive: all assays above

NCC1(CC(=O)O)CCCCC1
not listed: [13] | [14] | [16] | [19]
inactive: all other assays above

NC(=O)CS(=O)C(c1ccccc1)c1ccccc1 (configuration not stated)
not listed: [11] | [13] | [14] | [16] | [18] | [19]
inactive: all other assays above

BrCCc1ccccc1
not listed: [14] | [16] | [18] | [19]
inactive: all other assays above

CC(Cl)(Cl)Cl
not listed: [12] | [14] | [16]
inactive: all other assays above

COc1cccc(C=O)c1
not listed: [13] | [14] | [16] | [19]
inactive: all other assays above

CC(O)CCl (configuration not stated)
not listed: [6] | [15] | [18] | [19]
inactive: all other assays above

CCCCCCCCSC(=O)Oc1cc(Cl)nnc1-c1ccccc1
active: [4] 43.6 µM
not listed: [9] | [13] | [14] | [16]
inactive: all other assays above

CC(C)(C)C(=O)Cl
not listed: [6] | [16] | [18] | [19]
inactive: all other assays above

Cn1c(CCCC(=O)O)nc2cc(N(CCCl)CCCl)ccc21
not listed: [13] | [16] | [18] | [19]
inactive: all other assays above

O=S1(=O)OCCO1
not listed: [9] | [13] | [14] | [19]
inactive: all other assays above

CCNc1nc(Cl)nc(NC(C)(C)C)n1
not listed: [16] | [17] | [19]
inactive: all other assays above

CCC(=O)OC1(c2ccccc2)CCN(C)CC1
not listed: [16] | [19]
inactive: all other assays above

CC[C@H](N)c1ccccc1
not listed: [10] | [11] | [13] | [14] | [16] | [19] | [20]
inactive: all other assays above

C[C@@H](N)[C@@H](O)c1ccccc1
inactive: [1] | [2] | [3] | [4] | [5] | [6] | [7] | [8] | [10] | [11] | [15]

ClCC1CO1 (configuration not stated)
not listed: [8] | [13] | [14] | [16] | [20]
inactive: all other assays above

CCOC(=O)CC(SP(=S)(OC)OC)C(=O)OCC (configuration not stated)
active: [6] 6.86 µM
inactive and 33.1 µM (active): [1]
not listed: [9] | [10] | [14] | [16] | [17] | [20]
inactive: all other assays above

CCOc1cc(OP(=S)(OC)OC)nc(CC)n1
not listed: [9] | [10] | [14] | [16] | [19]
inactive: all other assays above

Reference: PubChem BioAssay (Tox21)
